This note sets out measurements from the supplement of paper PMC6522484.

Assay [1] has as its system DLD1. Nature of the assay: cell viability (CellTiter-Glo) relative to plate median (fraction of plate median); higher = more viable cells. The conditions noted are these: 5 µM; treatment time 24 h; reporter: 7TFP. A digest of the protocol:
(§1)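 Colorectal cancer lines with stably integrated lentiviral TCF/Wnt firefly luciferase reporters received library compounds at a final 5 µM, 24 h after seeding into 384-well plates, for a 24 h exposure. Reported figures are plate-median-normalised firefly luciferase or CellTiterGlo luminescence per well. They average two independent replicates.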
On the technique in general: Cellular ATP, detected with luciferase, serves as a proxy for viable cell number.

For assay [2], the system named is HCT116. The assay is described as above. The settings on record: 5 µM; treatment time 24 h; reporter: TCF4/Wnt. A digest of the protocol: as §1
Assay [3] deals with SW480. The description is as above. The conditions noted are these: 5 µM; treatment time 24 h; reporter: 7TFP. The procedure, abridged: as §1
Assay [4] has as its system DLD1. Nature of the assay: TCF/Wnt firefly luciferase reporter signal relative to plate median (fraction of plate median); higher = higher Wnt reporter signal. The settings on record: 5 µM; treatment time 24 h; reporter: 7TFP. The procedure, abridged:
as §1

The subject of assay [5] is SW480. The description is as above. The conditions noted are these: 5 µM; treatment time 24 h; reporter: 7TFP. The procedure, abridged: as §1
The test system of assay [6] is DLD1. Nature of the assay: cell viability (CellTiter-Glo) relative to plate median (fraction of plate median); higher = more viable cells. The settings on record: 10 µM, treatment time 24 h. A digest of the protocol:
(§2)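 Colorectal cancer cell lines stably transduced with lentiviral TCF/Wnt firefly luciferase reporters (7TFP or TCF4/Wnt) were seeded in 384-well plates. 24 h later they received kinase inhibitor library compounds at a final 10 µM for 24 h. Parallel plates were read for firefly luciferase or CellTiterGlo luminescence on a Tecan F500 reader. Each well's signal was normalised to the plate median (webcellHTS2, additive, no log transformation), and the mean of two independent replicates is reported.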

In assay [7] the test system is HCT116. The assay is described as above. The settings on record: 10 µM; treatment time 24 h; reporter: TCF4/Wnt. The procedure, abridged: as §2
The subject of assay [8] is SW480. Described as above. The settings on record: 10 µM; treatment time 24 h; reporter: 7TFP. The procedure, abridged: as §2
The test system of assay [9] is DLD1. Nature of the assay: TCF/Wnt firefly luciferase reporter signal relative to plate median (fraction of plate median); higher = higher Wnt reporter signal. The settings on record: 10 µM, treatment time 24 h. A digest of the protocol:
as §2
In general terms: In a reporter assay the amount or activity of a reporter protein is the signal.

Assay [10] relates to HCT116. Described as above. The settings on record: 10 µM; treatment time 24 h; reporter: TCF4/Wnt. A digest of the protocol:
as §2

Assay [11] relates to SW480. The assay is described as above. The conditions noted are these: 10 µM; treatment time 24 h; reporter: 7TFP. The procedure, abridged:
as §2

Structures are written as SMILES. ± gives the standard deviation of the averaged measurements.

For `COc1ccc(C(=O)O)cc1OC`, the cell viability in [1] was 0.902 ± 0.18; in assay [2], 1.04 ± 0.098; in [3], 0.984 ± 0.023. The results for the “TCF/Wnt firefly luciferase reporter signal” value in assay [4] and in assay [5] were 0.949 ± 0.087 and 0.9985 ± 0.0021, respectively.
Taken in the same sequence, the figures for `COc1cc2occc2c2oc(=O)ccc12` were 0.986 ± 0.076, 0.941 ± 0.11, 0.95 ± 0.026, 1.06 ± 0.17 and 0.818 ± 0.11.
`CN[C@@H]1C[C@H]2O[C@@](C)([C@@H]1OC)n1c3ccccc3c3c4c(c5c6ccccc6n2c5c31)C(=O)NC4` [Staurosporine]: the cell viability in assay [6] (reporter: 7TFP) was 0.617 ± 0.047; in assay [6] (reporter: TCF4/Wnt), 0.701 ± 0.067; in assay [7] it was 0.23 ± 0.13; in assay [8], 0.68 ± 0.25; in [1], 0.837 ± 0.027; in assay [2] it was 0.712 ± 0.0099. In assay [3], this molecule showed a cell viability of 1.14 ± 0.035. Besides, the “TCF/Wnt firefly luciferase reporter signal” value was determined as 0.583 ± 0.023 in assay [4]; 0.965 ± 0.045 in assay [5]; 0.204 ± 0.069 in [9] (reporter: 7TFP); 0.2 ± 0.04 in assay [9] (reporter: TCF4/Wnt); 0.103 ± 0.0065 in assay [10]; 0.346 ± 0.19 in [11].
For `CCN1CCN(C(=O)Cc2ccc(Nc3ncc(F)c(Nc4ccc(C(=O)Nc5ccccc5Cl)cc4)n3)cc2)CC1` [Aurora A Inhibitor I], the cell viability in [6] (reporter: 7TFP) is 0.955 ± 0.036; in [6] (reporter: TCF4/Wnt) it was 1.09 ± 0.057; in assay [7], 1.09 ± 0.14; in assay [8] it was 0.927 ± 0.093. The “TCF/Wnt firefly luciferase reporter signal” value is 1.16 ± 0.057 in [9] (reporter: 7TFP), 1.16 ± 0.028 in assay [9] (reporter: TCF4/Wnt), 1.21 ± 0.071 in [10] and 1.02 ± 0.035 in [11].
Turning to `C=C(C)[C@@H]1CC[C@]2(C(=O)O[C@@H]3O[C@H](CO[C@@H]4O[C@H](CO)[C@@H](O[C@@H]5O[C@@H](C)[C@H](O)[C@@H](O)[C@H]5O)[C@H](O)[C@H]4O)[C@@H](O)[C@H](O)[C@H]3O)CC[C@]3(C)[C@H](C[C@H]4OC(=O)C[C@@H](O)[C@]5(C)[C@@H]4[C@@]3(C)CC[C@H]5C(=C)C)[C@@H]12` [Chiisanoside (5)], the cell viability amounted to 0.873 ± 0.16 in assay [1], 0.958 ± 0.074 in [2] and 0.945 ± 0.059 in [3]. Further, the “TCF/Wnt firefly luciferase reporter signal” value came out at 0.817 ± 0.059 in assay [4] and 0.948 ± 0.12 in assay [5].
Regarding `O=c1[nH]c2ccc(Cl)cc2c(N[C@@H]2CN3CCC2CC3)c1-c1nc2ccccc2[nH]1`, the cell viability is 1.004 ± 0.0092 in [6] (reporter: 7TFP), 1.06 ± 0.05 in assay [6] (reporter: TCF4/Wnt), 0.521 ± 0.25 in [7] and 0.992 ± 0.025 in [8]. Further, the “TCF/Wnt firefly luciferase reporter signal” value in assay [9] (reporter: 7TFP) came to 2.27 ± 0.078; in [9] (reporter: TCF4/Wnt), 2.27 ± 0.18; in [10], 0.439 ± 0.17; in [11], 1.8 ± 0.099.
Consider `CC(=O)O[C@@H]1C[C@@]2(C)[C@H](c3ccoc3)C[C@H]3O[C@]32[C@]2(C)C(=O)C(O)=C3C(C)(C)C(=O)C=C[C@]3(C)[C@@H]12`, for which the cell viability in [1] amounted to 0.901 ± 0.044; in [2], 0.824 ± 0.14; in assay [3] it was 1.09 ± 0.12. Further, the “TCF/Wnt firefly luciferase reporter signal” value in assay [4] is 0.888 ± 0.03; in assay [5] it was 0.831 ± 0.19.
Taken in the same sequence, the figures for `C=C[C@H]1CN2CC[C@H]1C[C@H]2[C@H](O)c1ccnc2ccccc12` were 1.03 ± 0.059, 1.07 ± 0.042, 1.01 ± 0.023, 0.862 ± 0.061 and 0.981 ± 0.028.
Taken in the same sequence, the figures for `NCCc1cc(O)c(O)cc1O` were 1.04 ± 0.065, 1.03 ± 0.028, 0.983 ± 0.025, 1.13 ± 0.16 and 1.24 ± 0.021.
As for `Cc1ccccc1-n1c(Cn2cnc3c(N)ncnc32)nc2cccc(C)c2c1=O`, the cell viability in assay [6] (reporter: 7TFP) came to 1.05 ± 0.05; in assay [6] (reporter: TCF4/Wnt), 0.964 ± 0.029; in assay [7] it was 1.19 ± 0.064; in assay [8] it was 0.947 ± 0.027. In addition, the “TCF/Wnt firefly luciferase reporter signal” value turned out to be 1.02 ± 0.021 in [9] (reporter: 7TFP), 0.941 ± 0.027 in assay [9] (reporter: TCF4/Wnt), 1.18 ± 0.057 in [10] and 0.9485 ± 0.005 in assay [11].
With `COC[C@]12CN(C=O)[C@@H]3[C@@H]4[C@H](OC)[C@H]1[C@@]3([C@@H](OC)C[C@H]2O)[C@@H]1C[C@@]2(O)[C@H](OC(=O)c3ccccc3)[C@@H]1[C@]4(OC(C)=O)[C@@H](O)[C@@H]2OC`, the results for the cell viability in assay [1], in assay [2] and in [3] were 1.01 ± 0.057, 1.17 ± 0.057 and 1.05 ± 0.071, respectively. In addition, the “TCF/Wnt firefly luciferase reporter signal” value in assay [4] came out at 0.934 ± 0.15; in assay [5], 1.02 ± 0.052.
The matching figures for `CN1[C@@H]2CC[C@H]1C[C@@H](OC(=O)[C@H](CO)c1ccccc1)C2`: 1.06 ± 0.14, 1.09, 1 ± 0.086, 0.974 ± 0.11 and 1.05 ± 0.028.
`N#C[C@H](O[C@@H]1O[C@H](CO[C@@H]2O[C@H](CO)[C@@H](O)[C@H](O)[C@H]2O)[C@@H](O)[C@H](O)[C@H]1O)c1ccccc1`: the results for the cell viability in assay [1], in assay [2] and in assay [3] were 1.01 ± 0.09, 1.04 ± 0.089 and 1.01 ± 0.042, respectively. Also, the “TCF/Wnt firefly luciferase reporter signal” value is 0.757 ± 0.0042 in assay [4] and 0.916 ± 0.071 in assay [5].
The matching figures for `COc1ccc2c(c1OC)C(=O)O[C@H]2[C@H]1c2cc3c(cc2CCN1C)OCO3`: 1.06 ± 0.09, 1.04 ± 0.061, 0.9915 ± 0.0078, 1.08 ± 0.028 and 1.03 ± 0.069.
Taken in the same sequence, the figures for `COP(=S)(OC)Oc1ccc(Sc2ccc(OP(=S)(OC)OC)cc2)cc1` were 1.025 ± 0.0071, 1.06 ± 0.014, 0.987 ± 0.011, 1.06 ± 0.092 and 1.04 ± 0.014.
For the molecule `COc1cc2c(cc1-c1cc3cc4ccoc4cc3oc1=O)OCO2`, the cell viability in assay [1] was found to be 0.964 ± 0.03; in assay [2], 0.949 ± 0.054; in assay [3], 0.93 ± 0.059. Also, the “TCF/Wnt firefly luciferase reporter signal” value worked out at 0.973 ± 0.017 in [4] and 0.9445 ± 0.0021 in [5].
The matching figures for `C[C@]12CC[C@H](O)CC1=CC[C@@H]1[C@@H]2CC[C@]2(C)C(=O)CC[C@@H]12`: 1.04, 1.15 ± 0.021, 1.02 ± 0.021, 1.04 ± 0.14 and 0.916 ± 0.026.
The matching figures for `CCC(C)C(=O)OC1CC2(C)C(c3ccoc3)OC(=O)CC23OC2(C)OC34C(OC(=O)C(C)C)C3(O)C(OC(=O)C5(C)OC5C)C5(C)CC3(O)C(C)(C5CC(=O)OC)C14O2` (configuration not stated): 1.09 ± 0.071, 1.12 ± 0.11, 1.08 ± 0.014, 1.045 ± 0.0071 and 1.13 ± 0.014.
Taken in the same sequence, the figures for `O=[N+]([O-])c1cc([As](=O)(O)O)ccc1O` were 1.07 ± 0.14, 1.07 ± 0.14, 1.075 ± 0.0071, 1.01 ± 0.19 and 0.959 ± 0.1.
For the molecule `CC1(C)C(=O)C=C[C@]2(C)[C@H]3CC[C@@]4(C)[C@H](c5ccoc5)OC(=O)[C@H]5O[C@]54[C@]3(C)[C@H](O)C[C@@H]12`, the cell viability in [1] is 1.01 ± 0.12; in assay [2], 1.08 ± 0.028; in [3], 0.989 ± 0.016. Also, the “TCF/Wnt firefly luciferase reporter signal” value in assay [4] stood at 0.904 ± 0.028; in assay [5] it was 0.972 ± 0.097.
In the case of `CC(C)(C)[C@]1(O)C[C@@H]2OC(=O)C[C@@]23C(=O)O[C@@H]2OC(=O)[C@H](O)[C@]213`, the figures for the cell viability in assay [1], in [2] and in assay [3] were 0.922 ± 0.033, 1.03 ± 0.05 and 1.01 ± 0.077, respectively. Further, the “TCF/Wnt firefly luciferase reporter signal” value in assay [4] was 1.17 ± 0.042; in assay [5] it was 1.07 ± 0.1.
The matching figures for `NC(=O)C[S+]([O-])C(c1ccccc1)c1ccccc1` (configuration not stated): 0.952 ± 0.12, 1.1 ± 0.05, 1.02 ± 0.014, 1.08 ± 0.064 and 1.02 ± 0.014.
Take `C[C@]12C=CC(=O)C=C1CC[C@@H]1[C@@H]2CC[C@]2(C)C(=O)CC[C@@H]12`: the cell viability in assay [1] came to 1.07 ± 0.11; in assay [2] it was 1.09 ± 0.035; in assay [3], 1.11 ± 0.078. In addition, the entries for the “TCF/Wnt firefly luciferase reporter signal” value in assay [4] and in [5] were 1.08 ± 0.19 and 1.025 ± 0.0071, respectively.
Taken in the same sequence, the figures for `CCCCCCCCCCCC[C@@H](O)[C@H]1CC[C@H]([C@H](O)CCCC[C@H](O)CCCCC[C@@H](O)CC2=CC(C)OC2=O)O1` (some centres not stated) [annonacin] were 0.926 ± 0.076, 0.933 ± 0.014, 0.92 ± 0.092, 0.987 ± 0.075 and 0.923 ± 0.018.
With `C[C@]12CCC(=O)C=C1CCc1ccc(O)cc12`, the results for the cell viability in [1], in assay [2] and in assay [3] were 1.03 ± 0.042, 1.05 ± 0.05 and 1.05 ± 0.014, respectively. The “TCF/Wnt firefly luciferase reporter signal” value worked out at 1.07 ± 0.14 in assay [4] and 1.03 ± 0.028 in assay [5].
